Sampled rows, rich in hits. Any-hit rate of the full collection: about 10%.
HPGD inh: inhibitors of human 15-hydroxyprostaglandin dehydrogenase (HPGD) | purified HPGD, NADH fluorescence kinetic, PGE2 substrate | P15428 | Potency, µM, for inactives: top-dose activity change, negative = inhibition, usual class: inhibitors | actives 4.3% (n = 150,000) | AID 894; note: potency is the fitted concentration of half-maximal effect
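20 nM HPGD preincubated 15 min at room temperature with compound in 50 mM Tris-HCl pH 8, 0.01% Tween 20. Started with 1 mM NAD+ and 30 uM prostaglandin E2; NADH fluorescence (360/450 nm) read 5 times over 30-s intervals, last minus first.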
ALDH1A1 block: inhibitors of human aldehyde dehydrogenase 1A1; P00352; Purified ALDH1A1, NADH fluorescence, propionaldehyde substrate; Potency, µM (series often up to 75.3 µM), without a hit: at the highest dose activity, negative = inhibition, hits mostly inhibitors; actives 7.3% (n = 220,000); AID 1030;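 note: potency is the fitted concentration of half-maximal effect; plate controls were no enzyme wells and a reference inhibitor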
Target sequence (P00352 whole entry, looked up): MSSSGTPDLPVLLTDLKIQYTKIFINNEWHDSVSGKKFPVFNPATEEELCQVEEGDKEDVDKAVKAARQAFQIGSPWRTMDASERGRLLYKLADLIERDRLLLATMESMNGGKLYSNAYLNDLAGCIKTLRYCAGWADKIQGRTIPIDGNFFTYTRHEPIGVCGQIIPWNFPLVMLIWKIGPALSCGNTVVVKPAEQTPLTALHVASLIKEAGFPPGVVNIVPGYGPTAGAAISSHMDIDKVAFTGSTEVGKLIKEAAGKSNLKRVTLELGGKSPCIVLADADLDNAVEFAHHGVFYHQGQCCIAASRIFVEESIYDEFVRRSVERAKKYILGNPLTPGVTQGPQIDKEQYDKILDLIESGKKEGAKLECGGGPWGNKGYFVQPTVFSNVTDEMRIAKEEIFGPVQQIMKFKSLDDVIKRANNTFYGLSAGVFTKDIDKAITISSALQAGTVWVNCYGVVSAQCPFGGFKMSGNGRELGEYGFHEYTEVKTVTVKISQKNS
PNC assembly inh: inhibitors of perinucleolar compartment assembly. AID 2417. PC3M PTB-GFP, PNC prevalence imaging, 16 h; hits give low values. activity change (PNC), negative = inhibition, % at 10 µM. actives 3.1% (n = 140,000);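 active = readout at or below -70, meaning at least 70% loss of cells showing the perinucleolar compartment, a nuclear body marking cancer cells; inconclusive = readout between -30 and a set limit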;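 note: plate controls were DMSO wells for no effect and camptothecin positive control wells for full effect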
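PC3M cells stably expressing PTB-GFP, 750–1000 cells/well, treated 16 h at 37 °C with compound (23 nl of library stock), in duplicate. After paraformaldehyde fixation and Hoechst stain, imaged at 20x; PNC prevalence scored by image analysis.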
KinaseGlo FLuc: Kinase-Glo luciferase inhibition (counter-screen) | Q27757 | Kinase-Glo luciferase, ATP luminescence, 8 min | Potency, µM (doses to about 38.3 µM), without a hit: at the top dose activity change, negative = inhibition, actives largely listed as inhibitors | actives 0.28% (n = 200,000) | AID 1379; active = well fitted inhibition curve with a large enough effect; inconclusive = small, poorly fitted or top-dose-only effect; note: potency is the fitted concentration of half-maximal effect; nearly all actives have a fitted effect of over 60% in size
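Light output from Kinase-Glo luciferase with luciferin and 10 uM ATP in 50 mM imidazole pH 7.2, KCl, MgCl2, Tween 20, BSA; compound pin-delivered, 8-min ambient incubation, then luminescence read.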
Lamin A splicing: modulators of lamin A splicing. Potency, µM (titrated, usually from 46.1 µM), inactives show at the top dose ratio change, negative = inhibition, hits mostly inhibitors. actives 0.01% (n = 200,000). HeLa LMNA splicing GFP/RFP minigene ratio, 48 h. AID 1487; active = well fitted inhibition curve with a large enough effect in the signal ratio, with a control signal flat, not every such curve was filed as active; inconclusive = small, poorly fitted or top-dose-only effect, or effect the other way, or a change in a side signal; the % refers to the signal ratio; note: potency is the fitted concentration of half-maximal effect
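Read-out is the ratio of GFP to DsRed2 object intensity, acquired by 488 nm laser-scanning cytometry on HeLa lamin A-EGFP minigene reporter cells. Compound incubation 48 hrs at 37 °C in Opti-MEM with 2% FBS; DMSO 0.5% final.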
IMPase cell inh: membrane-permeable compound that blocks inositol monophosphatase. P97697. CHO-M1 cells, IP1 accumulation, HTRF TR-FRET ratio. inhibition (IP1 accumulation), % at 46.1 µM. 120,000 tested, under 10 active. AID 901; active = well fitted curve in the direction sought with a large enough effect in the signal ratio, not every such curve was filed as active; inconclusive = small, poorly fitted or top-dose-only effect, or a change in a side signal; inactive = no such curve, though single readings can be large or run the other way; the % refers to the signal ratio;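 note: cells stimulated with carbachol in lithium chloride buffer; plate controls were DMSO basal wells for no effect and reference inhibitor wells for full effect; higher means more IMPase inhibition seen as more IP1 and lower FRET ratio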
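Carbachol-driven Gq signalling in CHO-M1 cells (2000/well) generates IP1. Compounds that block IMPase raise IP1 and so reduce the FRET signal from Eu-anti-IP1 and d2-IP1 after a 10 min room-temperature lysis.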
The depositor's hits bear a star; u = inconclusive; x = not tested or not shown; [ ] = another dose, or the depositor's remark. Unless noted, calls come from the whole dose curve; as a rule, active = well fitted inhibition curve with a large enough effect (not every such curve was filed as active); inconclusive = small, poorly fitted or top-dose-only effect, or another doubt; inactive = no such curve, though single readings can be large or run the other way. Unless noted, % is set by controls: 0 for no effect and ±100 for the full control effect.

SMILES	HPGD inh	ALDH1A1 block	PNC assembly inh	KinaseGlo FLuc	Lamin A splicing	IMPase cell inh
O=C(c1cccs1)c1ccc(-c2cccs2)s1	u	u	-2	7.9µM*	u	1
CN(C)S(=O)(=O)c1ccc2c(c1)nc(CCC(=O)Nc1ccc(N3CCOCC3)cc1)n2C	x	-1%	x	0%	x	x
Cn1c(C(=O)N2CCCC(C(=O)NCCCc3ccccc3)C2)cc2sccc21 (stereo not given)	-12%	14µM*	-4	5%	u	-4
COc1cccc2cc(-c3csc(-c4ccc(Cl)cc4)n3)c(=O)oc12	x	x	x	x	-3%[46 µM]	x
O=C(CCCOc1ccc(Cl)cc1)N1CCOCC1	-19%	3%	10	0%	3%	-3
CCn1c(SCC(=O)Nc2ccc3c(c2)OCO3)nc2c(c1=O)SC(C)C2 (stereo not given)	-6%	u	21	-2%	-3%	2
O=c1[nH][nH]c(-c2ccccc2O)c1C(C[N+](=O)[O-])c1ccc(Br)cc1 (stereo not given)	-6%	u	-2	1%	u	x
CC(C)(C)c1ccc(C(=O)C=[N+]=[N-])cc1	-22%	6.3µM*	u	-3%	0%	-5
N/C(=N\OC(=O)/C=C/c1ccccc1Cl)c1ccncc1	x	10µM*	x	1%	x	x
O=CN(Cc1ccco1)C1(C(=O)NC2CCCCC2)CCCCC1	3%	14µM*	5	0%	0%	12
CC1CCCC(NC(=O)COC(=O)CN2C(=O)C3CCCCC3C2=O)C1C (stereo not given)	-18%	25µM*	14	-1%	-5%	-10
COc1cccc([C@@H]2Oc3ccc(OC)cc3C[C@H]2OC(=O)NCc2ccco2)c1	-16%	u	x	0%	x	x
O=C(/C=C/c1ccco1)NCCc1ccccc1	x	22µM*	x	-1%	x	x
CC(C)C1Cc2c(sc(NC(=S)NC(=O)c3ccccc3)c2C#N)CO1 (stereo not given)	-25%	-6%	-16	2%	1%	0
O=S(NCc1ccco1)C12CC3CC(CC(C3)C1)C2 (stereo not given)	u	u	-100*	5%	1%	-13
O=C(c1cnn2c(C(F)F)cc(-c3ccccc3)nc12)N1CCCc2ccccc21	3%	20µM*	u	-3%	14%	-2
O=C(CCc1ccc(CCC(=O)c2cccs2)s1)c1cccs1	u	-12%	-4	0%	u	4
COc1ccc(C(=O)NCc2nnc(SCC(=O)NCc3ccc(F)cc3)o2)cc1	-14%	u	-2	-3%	4%	u
CC(C)CO/N=C1/C[C@@H](O)[C@@H](O)[C@@H]2[C@@H]3C(=O)N(C[C@@H]4CCCO4)C(=O)[C@H]3CC[C@H]12	x	2%[13.5 µM]	x	x	x	x
Cc1nn(C(=O)c2cccnc2)c(C)c1Sc1ccc(Br)cc1	14µM*	-5%	-9	0%	11%	8
O=C(O)c1cc2c(cc1S(=O)(=O)O)[C@H]1[C@@H](C3[C@H]2[C@@]2(Cl)C(Cl)=C(Cl)C3(Cl)C2(Cl)Cl)[C@]2(Cl)C(Cl)=C(Cl)C1(Cl)C2(Cl)Cl (stereo not given in full)	u	-11%[13.5 µM]	x	-21%[7.66 µM]	x	x
O=C(COC(=O)c1cccs1)c1ccc2ccccc2c1	u	2%	u	-18%	-7%	-4
COc1ccc(N=C2S/C(=C\c3ccc(N4CCOCC4)o3)C(=O)N2CCc2c[nH]c3ccccc23)cc1	u	8.9µM*	u	-9%	u	12
CCOc1ccc(-c2n[nH]c(=S)o2)cc1	x	u	x	8%	x	x
Cc1cccc(NS(=O)(=O)c2ccc3c(c2)CCCN3C(=O)C2CCC2)c1C	x	x	x	x	-5%[46 µM]	x
SMILES	HPGD inh	ALDH1A1 block	PNC assembly inh	KinaseGlo FLuc	Lamin A splicing	IMPase cell inh
COc1ccccc1N1CCN(C/C(O)=C(\C#N)c2nc(-c3ccccc3)cs2)CC1	-21%	11µM*	20	-7%	10%	-6
Cc1ccc(-n2cc(CNCCN3CCOC3=O)c(-c3cccc(C)c3)n2)cc1	x	7.1µM*	x	0%	x	x
COc1ccc(C(CC(=O)O)NC(=O)c2cccs2)cc1 (stereo not given)	-3%	-1%	-85*	-2%	-1%	-7
O=C(NC12CC3CC(CC(C3)C1)C2)c1cccnc1	-7%	-13%	u	-7%	2%	1
Cc1oc(-c2ccc3c(c2)OCCO3)cc1C(=O)NCC(=O)O	x	u	x	-2%	1%[46 µM]	x
O=C(NNC(=S)Nc1cccc(C(F)(F)F)c1)c1ccc(Cl)cc1Cl	-15%	20µM*	-1	1%	u	x
CCOc1ccc(OCC)c(NC(=O)CSc2nc3c(c(=O)n(C)c(=O)n3C)n2C(C)C)c1	x	8.9µM*	-17	x	u	1
Cc1ccc2[nH]c(=O)c(CN(CC3CCCO3)S(=O)(=O)c3cccc4nsnc34)cc2c1 (stereo not given)	-8%	20µM*	53	-2%	-14%	-7
COc1ccccc1CNC(=O)C1CC(=O)N(c2ccc(C)c(C)c2)C1 (stereo not given)	-1%	6.3µM*	-81*	-2%	-6%	-6
Cc1nc(N2CCOCC2)c2nc(-c3ccccc3)n(CCCN3CCOCC3)c2n1	u	u	x	-1%	x	x
CC1CCCCN1S(=O)(=O)c1cnc(Cl)c(Br)c1 (stereo not given)	-22%	2.5µM*	u	-4%	13%	x
CC(C)NC(=O)c1cc(-c2ccco2)nn1-c1ccc(Cl)cc1	u	28µM*	59	-2%	-6%	-9
Cc1ccc(N2C(=O)CC(Sc3ncccc3C(=O)O)C2=O)cc1 (stereo not given)	x	-14%	x	2%	x	x
COC(=O)c1c(NC(=O)C(Cl)Cl)sc2c1C(C(=O)OC)CC2 (stereo not given)	x	0.89µM*	x	x	x	x
O=C(c1ccccc1)N1CCC(c2nc3c(nnn3Cc3ccccc3Cl)c(=O)[nH]2)CC1	11µM*	u	-6	0%	6%	0
Cc1noc(C)c1S(=O)(=O)Nc1ccc(C(=O)N2CCCCC2)cc1	32µM*	-7%	-19	0%	9%	-4
NC(=O)CCn1nc(-c2ccccc2)c2ccccc2c1=O	-7%	-14%	6	-3%	24%	-2
Cc1cc(C(c2nnnn2Cc2ccccc2)N2CCOCC2)c(C)n1-c1ccc2c(c1)OCO2 (stereo not given)	-12%	13µM*	-6	11%	5%	1

Compound activity (PubChem BioAssay)
